The whole screen tested about 16,000 compounds, of which about 5,700 (36%) were called active. Inconclusive results (about 24%) are left out. The call rests on the fitted dose curve; in most records, active means well fitted curve in the direction sought with a large enough effect; inconclusive means small, poorly fitted or top-dose-only effect, or effect the other way; inactive means no such curve, though single readings can be large or run the other way. The list shows a part of the results. Square brackets hold non-standard residues; d marks the D form. Peptide text beside a SMILES is read from it. * marks the point of attachment. ξ: configuration not given here. Cbz = O=C(OCc1ccccc1)*; OBn = c1ccc(CO*)cc1; ξP = O=C(O)C1CCCN1
biological target: Cytochrome P450 1A2 (Homo sapiens) (UniProt P05177); test: Cytochrome panel assay with activity outcomes; conditions: recombinant CYP, pro-luciferin dealkylation, luminescence, p450-cyp1a2; series mostly up to 57.1 µM
On the % scale 0 is the no-effect control and ±100 the full control effect.

Sequence of Cytochrome P450 1A2 (Homo sapiens) (P05177 whole entry, looked up): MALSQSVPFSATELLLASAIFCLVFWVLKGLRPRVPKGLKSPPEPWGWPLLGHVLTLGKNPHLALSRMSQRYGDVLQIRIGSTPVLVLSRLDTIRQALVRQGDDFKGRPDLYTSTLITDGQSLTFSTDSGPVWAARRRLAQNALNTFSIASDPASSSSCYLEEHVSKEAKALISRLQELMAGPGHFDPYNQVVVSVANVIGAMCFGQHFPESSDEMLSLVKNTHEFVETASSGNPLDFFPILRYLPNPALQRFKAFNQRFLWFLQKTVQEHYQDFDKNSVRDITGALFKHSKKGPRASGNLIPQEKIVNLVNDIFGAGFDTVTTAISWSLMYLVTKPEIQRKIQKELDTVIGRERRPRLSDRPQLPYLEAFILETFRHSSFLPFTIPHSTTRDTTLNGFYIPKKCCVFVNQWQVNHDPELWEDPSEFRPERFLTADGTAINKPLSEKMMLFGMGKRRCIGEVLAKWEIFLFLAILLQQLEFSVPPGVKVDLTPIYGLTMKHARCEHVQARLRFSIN

Q: Which activity, negative = inhibition does the source give for `C[C@@H](CS(=O)(=O)Cc1ccccc1)C(N)=O` here?
A: -13.3% [at 11.4 µM] (inactive)

Q: For `Cc1ccccc1S(=O)(=O)O[C@@H]1NS(=O)(=O)c2ccccc21`, which activity, negative = inhibition is on record?
A: 13.5% [at 2.29 µM] (inactive)

Q: With `COc1ccc(OC)c2[nH]c(=O)c(CCNS(=O)(=O)c3ccccc3)cc12` as the molecule, how does the AC50 read?
A: 12.6 µM (active)

Q: For `CSc1ccc(CNc2ccc(C)c(C)c2)cc1`, which AC50 is on record?
A: 0.891 µM (active)

Q: Which AC50 does the source give for `CC(C)(C)NS(=O)(=O)c1ccc(NC(=O)NC2CCCCC2)cc1` here?
A: inactive

Q: For `CC(C)=CCC/C(C)=C/CO/N=C1/C[C@@H](O)[C@@H](O)[C@@H]2[C@@H]3C(=O)N(C4CCCCC4)C(=O)[C@H]3CC[C@@H]12`, which activity, negative = inhibition is on record?
A: -3% [at 11.4 µM] (inactive)

Q: How did the AC50 turn out when `CC(C)(C)C1CCc2c(C(=O)N/N=C/c3cccs3)csc2C1` (stereo not drawn) was run?
A: inactive

Q: `COC(=O)c1ccc(NC(=O)Cn2nc(-c3ccncc3)nc2SCC(=O)Nc2nccs2)cc1` was tested. Which AC50 did it give?
A: 11.2 µM (active)

Q: `COCC(=O)N1CCC2(CCN(Cc3ccncc3)CC2)CC1` was tested. Which AC50 did it give?
A: 10 µM (active)

Q: Which AC50 does the source give for `Cc1cc(OCCn2cc(/C(N)=N/O)c3ccccc32)ccc1Cl` here?
A: 2 µM (active)

Q: How did the AC50 turn out when `CC(C)C(CCNC(=O)CC(Cc1ccccc1)c1ccco1)c1ccco1` (stereo not drawn) was run?
A: inactive

Q: How did the AC50 turn out when `CSc1nc2ccccc2cc1/C=C(\C#N)c1ccc(Cl)cc1Cl` was run?
A: 1.78 µM (active)

Q: `CCn1c(SCC(=O)NC(=O)NCc2ccco2)nnc1-c1cccs1` was tested. Which AC50 did it give?
A: inactive

Q: For `COc1cccc(-c2cc(NCc3cccnc3)ncn2)c1`, which AC50 is on record?
A: 0.631 µM (active)

Q: For `COCCN(C(=O)c1ccco1)c1nnc(-c2ccc(OC)cc2)s1`, which AC50 is on record?
A: 15.8 µM (active)

Q: For `O=C(CCC(=O)c1cccs1)OCC(=O)N1CCN(C(=O)c2ccco2)CC1`, which AC50 is on record?
A: inactive

Q: `COc1ccc(C(=O)N2CCC3(CC2)CCN(c2ncccn2)CC3)cc1` was tested. Which AC50 did it give?
A: inactive

Q: `Cc1cc(-c2ccc(/C=N/n3cnnc3)o2)c([N+](=O)[O-])cc1C` was tested. Which AC50 did it give?
A: 0.316 µM (active)

Q: Which AC50 does the source give for `CSc1nc(Cl)cc(N(CCO)CCO)n1` here?
A: inactive

Q: `CNC(=O)[C@@H]1O[C@@H](n2cnc3c(NCc4cccc(I)c4)ncnc32)[C@H](O)[C@@H]1O` was tested. Which AC50 did it give?
A: inactive

Q: How did the AC50 turn out when `CCC(NC(=O)Nc1cc(OC)c(OC)c(OC)c1)(C(F)(F)F)C(F)(F)F` was run?
A: inactive

Q: For `CNc1ncncc1-c1ccccc1C(F)(F)F`, which AC50 is on record?
A: inactive

Q: `COC(=O)c1cc2c(ccn2-c2ccc(F)cc2)n1CC(C)C` was tested. Which AC50 did it give?
A: 0.501 µM (active)

Q: How did the AC50 turn out when `CC(=O)c1cccc(NS(=O)(=O)c2ccc(N/C=C\C(=O)c3ccc(F)cc3)cc2)c1` was run?
A: 10 µM (active)

Q: How did the AC50 turn out when `Nn1c(SCC(=O)N2CCOCC2)nnc1-c1ccccc1Cl` was run?
A: inactive

Q: `O=C(Nc1nnc(SCc2ccc(Cl)cc2Cl)s1)C1COc2ccccc2O1` (stereo not drawn) was tested. Which AC50 did it give?
A: inactive

Q: `Cc1ccc(CN2C(=O)CCC2C(=O)NCc2cccnc2)cc1` (stereo not drawn) was tested. Which AC50 did it give?
A: inactive

Q: For `Cc1cnc(CNc2ncnc3ccc(-c4ccccc4CN(C)C)cc23)cn1`, which AC50 is on record?
A: inactive

Q: `Cc1ccccc1-n1cnc2cc(NCc3cccs3)ccc21` was tested. Which AC50 did it give?
A: 5.62 µM (active)

Q: How did the AC50 turn out when `CCOC(=O)CSC1=C(C#N)C(c2sccc2C)CC(=O)N1` (stereo not drawn) was run?
A: 20 µM (active)

Q: Which AC50 does the source give for `COCC(=O)N1CCC2(CCCN(C(=O)Nc3ccc(OC)cc3)C2)CC1` here?
A: inactive

Q: Which activity, negative = inhibition does the source give for `CO/N=C\C[C@@H]1C=C[C@H](OC(C)=O)[C@H](COC(C)=O)O1` here?
A: -9.17% [at 11.4 µM] (inactive)

Q: With `O=c1c(-c2ccccc2)nc2cnc(N3CCOCC3)nc2n1-c1ccccc1` as the molecule, how does the AC50 read?
A: 12.6 µM (active)

Q: Which AC50 does the source give for `Cn1cc(/C=N/n2cnc3scc(-c4ccccc4)c3c2=O)c2ccccc21` here?
A: 8.91 µM (active)

Q: How did the AC50 turn out when `CCOC(=O)c1c(-c2ccccc2)csc1NC(=O)c1cccc(N2C(=O)CCC2=O)c1` was run?
A: 8.91 µM (active)

Q: Which AC50 does the source give for `O=C(CNC(=O)OCc1ccccc1)NCC(=O)N1CCCC1C(=O)OCc1ccccc1` (stereo not drawn) (Cbz-Gly-Gly-[ξP]-OBn) here?
A: inactive

Q: Which AC50 does the source give for `COc1ccc2[nH]cc(CCNc3ccnc(-c4ccoc4)n3)c2c1` here?
A: 0.501 µM (active)

Q: How did the AC50 turn out when `COCCn1c(=O)c(C)nc2cnc(N3CCNCC3)nc21` was run?
A: 10 µM (active)

Q: With `COC(=O)[C@@]1(Cc2ccccc2)[C@H]2c3cc(C(=O)N4CCCC4)n(CC4CC4)c3C[C@H]2CN1C(=O)c1ccccc1` as the molecule, how does the AC50 read?
A: inactive

Q: `CCC/C=C(\CCC)C(NS(=O)(=O)c1ccc(C(F)(F)F)cc1)c1ccc(C(=O)OC)cc1` (stereo not drawn) was tested. Which AC50 did it give?
A: inactive

Q: `CC(C)(C)NC(=O)NC(=O)CSc1nnc2ccccn12` was tested. Which AC50 did it give?
A: inactive

Q: For `CC(C)c1ccc(N(C(=O)C(F)(F)F)C(C(=O)NC2CCCCC2)c2ccncc2)cc1` (stereo not drawn), which AC50 is on record?
A: inactive

Q: Which AC50 does the source give for `CN1CC(c2ccccc2)C2(COc3ccccc3C2=O)C12C(=O)Nc1ccccc12` (stereo not drawn) here?
A: inactive

Q: With `Cc1ccc(NC(=O)c2sc3ccccc3c2Cl)nc1` as the molecule, how does the AC50 read?
A: 2.51 µM (active)

Q: `COc1ccc2c(c1)C(=O)N(CCc1ccc(S(=O)(=O)NC(=O)NC3CCCCC3)cc1)C(=O)C2(C)C` was tested. Which AC50 did it give?
A: inactive

Q: Which AC50 does the source give for `COc1ccc(C(=O)Oc2cc(/C=N/NS(=O)(=O)c3ccc(C)cc3)ccc2OC)cc1` here?
A: inactive

Q: `O=C(c1ccc(Cl)c(Cl)c1)c1cc(-c2ccccn2)c(N2CCOCC2)s1` was tested. Which AC50 did it give?
A: 11.2 µM (active)

Q: Which AC50 does the source give for `N#Cc1ccc(CN2CC3(CCN(C(=O)c4cc(C(F)(F)F)cc(C(F)(F)F)c4)CC3)C2)cc1` here?
A: inactive

Q: With `CCN(Cc1ccccc1)Cc1cccc([N+](=O)[O-])c1` as the molecule, how does the AC50 read?
A: 5.01 µM (active)

Q: Which AC50 does the source give for `O=c1oc2cc(N=Cc3ccc4c(c3)OCO4)ccc2c2ccccc12` here?
A: 0.00794 µM (active)

Q: How did the AC50 turn out when `Cc1ccc(-n2ncc3c2ncn2nc(-c4ccco4)nc32)c(C)c1` was run?
A: inactive

Q: How did the AC50 turn out when `COc1ccc(OCc2nnc(SCC(=O)N3c4ccccc4Sc4ccc(Cl)cc43)o2)cc1` was run?
A: inactive

Q: `N[C@@H](C(=O)O)c1ccc(C(=O)O)cc1` was tested. Which AC50 did it give?
A: inactive

Q: Which AC50 does the source give for `COc1ccccc1CNc1ncncc1-c1ccc(C(=O)N(C)C)cc1` here?
A: 12.6 µM (active)

Q: For `Cn1cc(C2=C(c3ccc(Cl)cc3Cl)C(=O)NC2=O)c2ccccc21`, which AC50 is on record?
A: 3.16 µM (active)

Q: With `O=C(NCCc1ccc(Cl)cc1)c1ncn[nH]1` as the molecule, how does the AC50 read?
A: 20 µM (active)

Q: `FC(F)(F)c1ccccc1-c1cncnc1NCCc1cnc[nH]1` was tested. Which AC50 did it give?
A: 6.31 µM (active)

Q: With `Cc1cc(C)n(-c2cc(N3CCN(S(=O)(=O)c4ccc(C)c(C)c4)CC3)ccc2[N+](=O)[O-])n1` as the molecule, how does the AC50 read?
A: inactive

Q: With `COc1cccc2cc(NC(=O)C3CCCCC3)c(=O)oc12` as the molecule, how does the AC50 read?
A: 1.26 µM (active)

Q: `O=C(c1ccccc1)c1nn(-c2ccccc2)c(=O)cc1C(F)(F)F` was tested. Which AC50 did it give?
A: 0.501 µM (active)

Q: `O=C(O)c1nc2nc(Cl)c(Cl)nc2[nH]1` was tested. Which activity, negative = inhibition did it give?
A: -18.2% [at 11.4 µM] (inactive)

Q: Which AC50 does the source give for `Cc1cnc(CNc2ccnc(-c3cccc(NS(C)(=O)=O)c3)n2)cn1` here?
A: 20 µM (active)

Q: With `CCOC(=O)c1c(C)n(C)c2ccc(OC)c(NC(=O)CN3CCCCC3)c12` as the molecule, how does the AC50 read?
A: 15.8 µM (active)

Q: Which AC50 does the source give for `CCCCc1nc(SCC(=O)Nc2ncccn2)n[nH]1` here?
A: inactive

Q: For `COc1cc(CNCCc2ccccc2)ccc1OCC(=O)NC(C)(C)C`, which AC50 is on record?
A: inactive

Q: With `COc1ccc2c(c1)CCc1sc(NC(=O)c3ccc(C)cc3)nc1-2` as the molecule, how does the AC50 read?
A: 4.47 µM (active)

Q: How did the AC50 turn out when `COc1ccc(NS(=O)(=O)c2ccc(I)cc2)cc1N1CCN(C)CC1` was run?
A: inactive

Q: `CCC(CC)c1nnc(NC(=O)c2cccc(S(=O)(=O)N3CCc4ccccc43)c2)s1` was tested. Which AC50 did it give?
A: inactive

— PubChem BioAssay AID1851 (National Center for Advancing Translational Sciences (NCATS), 2009)
